# According to PubChem BioAssay AID1159580 (chemical genetic matrix, 2015):
# Values joined by “and” are separate entries in the source; they are usually repeats but may differ in a detail not shown here. Equal entries are not always repeated. Hit rate of the full screen: of about 5,500 compounds, about 2,000 (36%) were called active. Not shown: some 18% with an inconclusive outcome. No stated cut-off is given here; in the data, active means normalized growth mostly below about 0.91 (no sharp cut-off); inconclusive means no clear call, values can overlap the other calls; inactive means mostly above about 0.92. The list shows a part of the results.
# Assay: chemical genetic growth profiling, strain panel (AID 1159580);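 further: tested at 20 µM; growth read once vehicle control cultures reached saturation at 30 °C; 1 = growth at the plate median or of vehicle wells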
# Conditions: S. cerevisiae deletion strains, growth OD
smiles,measurement,setting,value
O=C(O[C@@H]1Cc2c(O)cc(O)cc2O[C@@H]1c1cc(O)c(=O)c2c(O)c(O)cc([C@H]3Oc4cc(O)cc(O)c4C[C@H]3OC(=O)c3cc(O)c(O)c(O)c3)c2c1)c1cc(O)c(O)c(O)c1,normalized growth,"locus YAL013W, strain DEP1, stronger effect = lower value",0.633 (active)
same,normalized growth,"locus YAL021C, strain ccr4, stronger effect = lower value",0.0843 (active)
same,normalized growth,"locus YAL026C, strain drs2, stronger effect = lower value",0.432 (active)
same,normalized growth,"locus YAL030W, strain snc1, stronger effect = lower value",0.604 (active)
same,normalized growth,"locus YBL061C, strain skt5, stronger effect = lower value",0.513 (active)
same,normalized growth,"locus YBR009C, strain hhf1, stronger effect = lower value",0.434 (active)
same,normalized growth,"locus YBR021W, strain FUR4, stronger effect = lower value",0.986 (inactive)
same,normalized growth,"locus YBR023C, strain chs3, stronger effect = lower value",0.43 (active)
same,normalized growth,"locus YBR171W, strain sec66, stronger effect = lower value",0.918 (inactive)
same,normalized growth,"locus YBR229C, strain ROT2, stronger effect = lower value",0.981 (inactive)
same,normalized growth,"locus YBR231C, strain swc5, stronger effect = lower value",0.418 (active)
same,normalized growth,"locus YBR279W, strain paf1, stronger effect = lower value",0.554 (active)
same,normalized growth,"locus YCL011C, strain gbp2, stronger effect = lower value",0.509 (active)
same,normalized growth,"locus YCL016C, strain dcc1, stronger effect = lower value",0.754 (active)
same,normalized growth,"locus YCL029C, strain bik1, stronger effect = lower value",0.966 (inactive)
same,normalized growth,"locus YCL061C, strain MRC1, stronger effect = lower value",0.724 (active)
same,normalized growth,"locus YCL069W, strain vba3, stronger effect = lower value",0.776 (active)
same,normalized growth,"locus YCR088W, strain abp1, stronger effect = lower value",0.892 (active)
same,normalized growth,"locus YDL005C, strain med2, stronger effect = lower value",0.821 (active)
same,normalized growth,"locus YDL035C, strain GPR1, stronger effect = lower value",0.658 (active)
same,normalized growth,"locus YDL040C, strain nat1, stronger effect = lower value",0.868 (active)
same,normalized growth,"locus YDL074C, strain BRE1, stronger effect = lower value",0.58 (active)
same,normalized growth,"locus YDL101C, strain DUN1, stronger effect = lower value",0.706 (active)
same,normalized growth,"locus YDL134C, strain PPH21, stronger effect = lower value",0.741 (active)
same,normalized growth,"locus YDL185W, strain tfp1, stronger effect = lower value",0.995 (inactive)
same,normalized growth,"locus YDL192W, strain arf1, stronger effect = lower value",0.955 (inactive)
same,normalized growth,"locus YDR001C, strain nth1, stronger effect = lower value",0.962 (inactive)
same,normalized growth,"locus YDR069C, strain doa4, stronger effect = lower value",0.105 (active)
same,normalized growth,"locus YDR101C, strain arx1, stronger effect = lower value",1 (inactive)
same,normalized growth,"locus YDR137W, strain rgp1, stronger effect = lower value",0.485 (active)
same,normalized growth,"locus YDR150W, strain NUM1, stronger effect = lower value",0.851 (active)
same,normalized growth,"locus YDR159W, strain sac3, stronger effect = lower value",0.735 (active)
same,normalized growth,"locus YDR162C, strain NBP2, stronger effect = lower value",0.344 (active)
same,normalized growth,"locus YDR195W, strain ref2",0.76 (active)
same,normalized growth,"locus YDR297W, strain sur2, stronger effect = lower value",0.45 (active)
same,normalized growth,"locus YDR318W, strain mcm21, stronger effect = lower value",0.981 (inactive)
same,normalized growth,"locus YDR334W, strain swr1, stronger effect = lower value",0.468 (active)
same,normalized growth,"locus YDR335W, strain msn5, stronger effect = lower value",0.604 (active)
same,normalized growth,"locus YDR388W, stronger effect = lower value",1.01 (inactive)
same,normalized growth,"locus YDR392W, strain spt3, stronger effect = lower value",0.81 (inactive)
same,normalized growth,"locus YDR502C, strain sam2, stronger effect = lower value",0.866 (active)
same,normalized growth,"locus YEL003W, strain gim4, stronger effect = lower value",0.527 (active)
same,normalized growth,"locus YEL037C, strain rad23, stronger effect = lower value",0.686 (active)
same,normalized growth,"locus YEL061C, strain CIN8 (second series), stronger effect = lower value",0.915 (inactive)
same,normalized growth,"locus YEL061C, strain CIN8, stronger effect = lower value",0.817 (active)
same,normalized growth,"locus YER015W, strain faa2, stronger effect = lower value",0.305 (active)
same,normalized growth,"locus YER016W, strain bim1, stronger effect = lower value",0.823 (active)
same,normalized growth,"locus YER110C, stronger effect = lower value",1.04 (inactive)
same,normalized growth,"locus YER111C, strain swi4, stronger effect = lower value",0.692 (active)
same,normalized growth,"locus YER155C, strain BEM2 (second series), stronger effect = lower value",0.836 (active)
same,normalized growth,"locus YER155C, strain BEM2, stronger effect = lower value",1 (inactive)
same,normalized growth,"locus YER167W, strain BCK2, stronger effect = lower value",0.896 (active)
same,normalized growth,"locus YFR010W, strain ubp6, stronger effect = lower value",0.571 (active)
same,normalized growth,"locus YGL078C, strain dbp3, stronger effect = lower value",1.02 (inactive)
same,normalized growth,"locus YGL086W, strain mad1, stronger effect = lower value",0.893 (active)
same,normalized growth,"locus YGL167C, strain pmr1, stronger effect = lower value",0.551 (active)
same,normalized growth,"locus YGL173C, strain kem1, stronger effect = lower value",0.181 (active)
same,normalized growth,"locus YGL227W, strain vid30, stronger effect = lower value",0.989 (inactive)
same,normalized growth,"locus YGL240W, strain doc1, stronger effect = lower value",0.693 (active)
same,normalized growth,"locus YGL248W, strain PDE1, stronger effect = lower value",0.681 (active)
same,normalized growth,"locus YGL253W, strain hxk2, stronger effect = lower value",0.555 (active)
same,normalized growth,"locus YGR078C, strain PAC10, stronger effect = lower value",0.787 (active)
same,normalized growth,"locus YGR135W, strain pre9, stronger effect = lower value",0.828 (active)
same,normalized growth,"locus YGR229C, strain SMI1, stronger effect = lower value",0.0949 (active)
same,normalized growth,"locus YGR252W, strain gcn5, stronger effect = lower value",0.896 (inactive)
same,normalized growth,"locus YHR013C, strain ard1, stronger effect = lower value",0.322 (active)
same,normalized growth,"locus YHR027C, strain rpn1, stronger effect = lower value",0.186 (active)
same,normalized growth,"locus YHR030C, strain SLT2, stronger effect = lower value",0.856 (active) and 1.02 (inactive)
same,normalized growth,"locus YHR079C, strain IRE1 (second series), stronger effect = lower value",1.01 (inactive)
same,normalized growth,"locus YHR079C, strain IRE1, stronger effect = lower value",1.04 (inactive)
same,normalized growth,"locus YHR094C, strain hxt1, stronger effect = lower value",1.04 (inactive)
same,normalized growth,"locus YHR129C, strain ARP1, stronger effect = lower value",0.845 (active)
same,normalized growth,"locus YHR142W, strain chs7, stronger effect = lower value",0.493 (active)
same,normalized growth,"locus YHR200W, strain rpn10, stronger effect = lower value",0.969 (inactive)
same,normalized growth,"locus YIL066C, strain RNR3, stronger effect = lower value",0.509 (active)
same,normalized growth,"locus YIL073C, strain SPO22, stronger effect = lower value",0.196 (active)
same,normalized growth,"locus YIL125W, strain kgd1, stronger effect = lower value",1.04 (inactive)
same,normalized growth,"locus YIR030C, strain dcg1, stronger effect = lower value",1.03 (inactive)
same,normalized growth,"locus YJL092W, strain hpr5, stronger effect = lower value",0.856 (active)
same,normalized growth,"locus YJL095W, strain BCK1 (second series), stronger effect = lower value",0.269 (active)
same,normalized growth,"locus YJL095W, strain BCK1, stronger effect = lower value",0.59 (active) and 1.02 (inactive)
same,normalized growth,"locus YJL115W, strain asf1, stronger effect = lower value",0.91 (inactive)
same,normalized growth,"locus YJL129C, strain trk1, stronger effect = lower value",0.812 (active)
same,normalized growth,"locus YJL134W, strain LCB3, stronger effect = lower value",0.965 (inactive)
same,normalized growth,"locus YJL154C, strain vps35, stronger effect = lower value",0.842 (active)
same,normalized growth,"locus YJL164C, strain tpk1, stronger effect = lower value",0.419 (active)
same,normalized growth,"locus YJL166W, strain qcr8, stronger effect = lower value",0.371 (active)
same,normalized growth,"locus YJL168C, strain set2, stronger effect = lower value",1.01 (inactive)
same,normalized growth,"locus YJL187C, strain SWE1 (second series), stronger effect = lower value",0.512 (active)
same,normalized growth,"locus YJL187C, strain SWE1, stronger effect = lower value",0.457 (active)
same,normalized growth,"locus YJR043C, strain POL32, stronger effect = lower value",0.599 (active)
same,normalized growth,"locus YJR066W, strain TOR1, stronger effect = lower value",0.96 (inactive)
